From PubChem BioAssay AID1981 (Southern Research Specialized Biocontainment Screening …, 2009)
The campaign covered roughly 2,200 compounds. About 480 (22%) were called active. No rule for the calls is given here. The list is a sample of the results. Entries with a potency or affinity are not part of this list.

Assay: S. Typhimurium GFP fluorescence dose response in modified counterscreen for PhoP regulon inhibitor project (AID 1981)
Conditions: 4 h; series mostly up to 150 µM

Structure (SMILES) | outcome
CCc1cccc2c(C#N)cn(CC(=O)NCCOC)c12 | inactive
C/C(=N\n1nnnc1Nc1ccccc1)c1ccc(N)cc1 | inactive
Cc1ccc2c(c1)C(c1ccccc1)NCC(=O)N2 (stereo not given) | inactive
Cc1cc(C)nc(NC(=O)Cc2cccs2)n1 | inactive
Cc1cccc(OCC(=O)NNc2c3ccccc3nc3ccccc23)c1 | inactive
COc1ccc(/C=C/C(=O)O)cc1COc1cccc(C)c1 | inactive
C=CCN=C(NC#N)SCc1ccccc1Cl | inactive
Cc1cc(C)c(NC(=O)COc2ccccc2C(=O)Nc2ccc3c(c2)oc2ccccc23)c(C)c1 | inactive
O=C1Nc2ccccc2/C1=C/c1cnc[nH]1 | inactive
Cc1ccccc1OCCCCCn1ccnc1 | inactive
Cc1nn(-c2ccccc2)c2sc(-c3n[nH]c(=S)o3)cc12 | inactive
COc1ccc(OC)c(S(=O)(=O)N2c3cc(F)ccc3CCC2C)c1 (stereo not given) | inactive
Cc1cccc(Sc2c([N+](=O)[O-])ncn2C)c1 | inactive
Clc1ccc(OCCn2ccnc2)c2ccccc12 | inactive
Cc1ccc(C(=O)COC(=O)CNS(=O)(=O)c2ccccc2)cc1[N+](=O)[O-] | inactive
O=C1/C(=C/c2ccccc2)NC(=S)N1C(c1ccccc1)c1ccccc1 | inactive
Cc1cc(C(=O)NNC(=S)NC(=O)/C=C/c2ccccc2Cl)n[nH]1 | inactive
CN(c1ccccc1)S(=O)(=O)c1cc(C(=O)Nc2nc3ccccc3[nH]2)ccc1Cl | inactive
COC(=O)CSc1nnc(-c2ccco2)n1Cc1ccco1 | inactive
Cc1ccccc1Cn1c(=N)n(CC(=O)c2ccco2)c2ccccc21 | inactive

Structure (SMILES) | outcome
NC(=O)c1oc2ccccc2c1NC(=O)CN1CCCCC1 | inactive
O=C(CN1CCCCC1)Nc1cccc(Br)c1 | inactive
O=C(CSc1nnc2n(C3CCCCC3)c(=O)c3ccccc3n12)OC1CCCCC1 | inactive
OC(COc1ccc2ccccc2c1Br)Cn1ccnc1 (stereo not given) | inactive
COc1cc(C)ccc1OCCCOc1ccccc1Br | inactive
COc1cccc(NC(=O)Cn2c(=O)n(CCCC(=O)NCc3ccco3)c(=O)c3ccccc32)c1 | inactive
Cc1ccc(N(CC(=O)N/N=C/c2ccco2)S(=O)(=O)c2ccccc2)cc1 | inactive
CCCc1ccc(C(=O)CCC(=O)O)cc1 | inactive
COc1cccc(C=NCCNC(=O)c2nonc2N)c1O | inactive
Nc1nonc1C(=O)NCCN=Cc1cc(Cc2ccccc2)cc(Br)c1O | inactive
Nc1nonc1-n1nnc(C(=O)N/N=C/c2ccc(Br)cc2)c1CSC1=NCCS1 | inactive
CC(C)n1cc(C(=O)N2CCCC(N3CCN(c4ccc(F)cc4)CC3)C2)cn1 (stereo not given) | inactive
O=C(CSc1nc2ccccc2o1)Nc1ccc(N2CCOCC2)c(Cl)c1 | inactive
O=C(c1ccccc1)N1CCSC1=S | inactive
CC1(C)CC(=O)C(/C=N/c2ncccc2C(=O)O)=C(O)C1 | inactive
CCCCCn1c(N)c(C(=O)NCc2cccs2)c2nc3ccccc3nc21 | inactive
O=C(c1ccc2nc(N3CCOCC3)sc2c1)N1CCC(Cc2ccccc2)CC1 | inactive
COc1ccc(-c2nnn(CC(=O)N(Cc3ccco3)C(C(=O)NCC3CCCO3)c3ccco3)n2)cc1 (stereo not given) | inactive
C#CC(=O)N(c1cc(OC)ccc1OC)C(C(=O)NC1CCCC1)c1cccs1 (stereo not given) | inactive
CCC(C)NC(=O)c1ccccc1NC(=O)C(C)N(c1ccccc1)S(C)(=O)=O (stereo not given) | inactive

Structure (SMILES) | outcome
Nc1nc(-c2ccc3c(c2)OCCO3)cs1 | inactive
CN(C)c1ccc(Nc2nc(-c3cccnc3)cs2)cc1 | inactive
CCn1c2ccccc2c2cc(N)ccc21 | inactive
CCc1cccc(NC(=O)Nc2cccs2)c1 | inactive
COc1ccc(N=c2cc(-c3ccc(OC)cc3)oc3ccccc23)cc1 | inactive
CCCNC(=O)CSc1nnc(C)s1 | inactive
Cn1ccnc1C(O)c1ccc(OCc2ccccc2)cc1 (stereo not given) | inactive
CSc1nnc2c3c4c(sc3nc(-n3nc(C)cc3C)n12)COC(C)(C)C4 | inactive
COc1ccc(NC(=O)c2ccc(OC)cc2)cc1 | inactive
FC(F)(F)C1=CC(c2ccc(Br)cc2)=NCCN1 | inactive
N=c1scc(-c2ccccc2)n1/N=C/c1ccco1 | inactive
COc1ccc(-c2nnc(SCCC(=O)O)n2-c2ccccc2)cc1 | inactive
O=C(NCCNc1ccc([N+](=O)[O-])cc1C(F)(F)F)c1cccc(F)c1 | inactive
Oc1ccc(Br)cc1-c1nc2cnccn2c1NC1CCCCC1 | inactive
O=C1CCCc2nc(N3CCN(Cc4ccccc4)CC3)ncc21 | inactive
COc1ccccc1CC1(C)NC(=O)N(CC(=O)N2CC(C)OC(C)C2)C1=O (stereo not given) | inactive
Cc1ccccc1OCCSCc1nc2ccccc2[nH]1 | inactive
O=C(Nc1ccc(S(=O)(=O)Nc2nccs2)cc1)c1cc(-c2ccccc2)nc2ccccc12 | inactive
Cc1ccc(C(=O)c2ccccc2C(=O)O)c(O)c1 | inactive
CC(CN1CCOCC1)C(=O)c1ccccc1 (stereo not given) | inactive
